Laboratory results taken from the supplement of paper PMC10849652.
Targets with a hit are over-represented here; the source holds about 7,900 in all. About 0.6% of all pairs of compound and target were hits.

The targets below were run with Cc1nc(Nc2n[nH]c3c2CN(C(=O)N[C@H](CN(C)C)c2ccccc2)C3(C)C)c2sccc2n1 (assay: log2 fold change, soluble protein after heating vs DMSO (PISA); higher = thermal stabilisation; K562 cells, 10 uM, 30 min; active = over 0.2 and 3.5 SD of the protein, either way, in both replicates (recomputed)).
In short: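 Thermal stability values are relative to control samples and come from duplicates. They are expressed as log2 fold changes. For measurement, K562 cells (2×10^6 cells/mL) received 10 μM compound for 30 min, and aliquots were heated for 3 min over 48°C-58°C, pooled, and extracted at 4°C in PBS with 0.5% NP-40. Soluble protein, the supernatant after 21,000xg for 90 min, was quantified by TMTpro 16plex LC-MS/MS with equalised channel sums.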

Chain of UniProt Q15629 (Q15629 whole entry, looked up): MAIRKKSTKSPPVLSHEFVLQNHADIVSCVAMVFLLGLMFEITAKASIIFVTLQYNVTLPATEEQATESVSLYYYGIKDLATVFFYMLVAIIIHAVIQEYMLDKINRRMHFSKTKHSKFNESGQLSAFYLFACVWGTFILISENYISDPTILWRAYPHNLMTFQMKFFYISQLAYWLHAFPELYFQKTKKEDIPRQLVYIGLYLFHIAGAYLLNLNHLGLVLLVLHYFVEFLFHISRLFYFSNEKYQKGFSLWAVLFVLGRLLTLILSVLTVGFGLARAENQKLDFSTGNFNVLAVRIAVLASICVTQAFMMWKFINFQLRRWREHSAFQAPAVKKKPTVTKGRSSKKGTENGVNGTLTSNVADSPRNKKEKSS
Chain of UniProt Q92973 (Q92973 whole entry, looked up): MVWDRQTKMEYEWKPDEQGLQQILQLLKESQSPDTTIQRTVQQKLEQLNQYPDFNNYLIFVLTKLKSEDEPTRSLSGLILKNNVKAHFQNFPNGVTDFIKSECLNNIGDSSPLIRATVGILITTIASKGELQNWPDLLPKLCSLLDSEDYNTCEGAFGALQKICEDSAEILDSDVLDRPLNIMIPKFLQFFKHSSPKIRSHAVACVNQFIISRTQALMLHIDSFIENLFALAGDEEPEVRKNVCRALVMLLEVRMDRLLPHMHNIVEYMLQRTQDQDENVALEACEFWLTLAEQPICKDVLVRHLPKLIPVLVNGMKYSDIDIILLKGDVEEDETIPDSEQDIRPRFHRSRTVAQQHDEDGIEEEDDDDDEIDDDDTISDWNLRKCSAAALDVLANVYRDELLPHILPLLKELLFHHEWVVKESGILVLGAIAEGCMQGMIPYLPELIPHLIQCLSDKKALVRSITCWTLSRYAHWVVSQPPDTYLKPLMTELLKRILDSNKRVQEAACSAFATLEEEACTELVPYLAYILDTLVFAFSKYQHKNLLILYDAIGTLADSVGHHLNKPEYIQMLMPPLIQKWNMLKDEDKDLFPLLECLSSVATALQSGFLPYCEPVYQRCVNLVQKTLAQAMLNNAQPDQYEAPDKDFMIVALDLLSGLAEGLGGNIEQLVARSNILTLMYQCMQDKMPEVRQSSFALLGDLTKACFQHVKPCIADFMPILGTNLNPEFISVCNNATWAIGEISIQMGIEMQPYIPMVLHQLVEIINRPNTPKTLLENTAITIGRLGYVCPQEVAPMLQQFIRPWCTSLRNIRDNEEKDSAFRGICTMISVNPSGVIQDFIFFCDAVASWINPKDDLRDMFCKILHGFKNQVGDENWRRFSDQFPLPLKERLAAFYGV
Chain of UniProt Q9UID3 (Q9UID3 whole entry, looked up): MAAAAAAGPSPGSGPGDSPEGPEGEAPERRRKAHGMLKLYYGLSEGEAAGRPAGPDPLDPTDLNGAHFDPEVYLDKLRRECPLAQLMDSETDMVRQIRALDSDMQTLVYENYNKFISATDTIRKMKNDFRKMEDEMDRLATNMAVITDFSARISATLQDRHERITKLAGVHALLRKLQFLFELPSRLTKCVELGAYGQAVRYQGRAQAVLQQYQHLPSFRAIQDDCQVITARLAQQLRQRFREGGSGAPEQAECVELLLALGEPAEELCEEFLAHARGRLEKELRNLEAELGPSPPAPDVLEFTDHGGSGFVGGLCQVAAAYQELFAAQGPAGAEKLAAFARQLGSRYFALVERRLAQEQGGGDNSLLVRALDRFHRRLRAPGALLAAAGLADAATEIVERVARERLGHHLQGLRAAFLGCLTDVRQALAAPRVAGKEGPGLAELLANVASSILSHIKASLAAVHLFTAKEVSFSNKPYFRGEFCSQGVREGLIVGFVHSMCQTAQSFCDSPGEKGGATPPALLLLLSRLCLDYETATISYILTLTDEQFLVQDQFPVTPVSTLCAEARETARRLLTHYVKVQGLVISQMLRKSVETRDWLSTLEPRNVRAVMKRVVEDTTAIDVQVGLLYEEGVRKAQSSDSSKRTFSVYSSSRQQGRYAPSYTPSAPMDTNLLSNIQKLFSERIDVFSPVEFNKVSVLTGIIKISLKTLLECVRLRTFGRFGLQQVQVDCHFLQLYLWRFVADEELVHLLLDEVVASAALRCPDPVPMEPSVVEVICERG
Chain of UniProt Q9UDW1 (Q9UDW1 whole entry, looked up): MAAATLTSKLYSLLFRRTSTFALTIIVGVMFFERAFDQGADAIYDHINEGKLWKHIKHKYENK
Chain of UniProt O00220 (O00220 whole entry, looked up): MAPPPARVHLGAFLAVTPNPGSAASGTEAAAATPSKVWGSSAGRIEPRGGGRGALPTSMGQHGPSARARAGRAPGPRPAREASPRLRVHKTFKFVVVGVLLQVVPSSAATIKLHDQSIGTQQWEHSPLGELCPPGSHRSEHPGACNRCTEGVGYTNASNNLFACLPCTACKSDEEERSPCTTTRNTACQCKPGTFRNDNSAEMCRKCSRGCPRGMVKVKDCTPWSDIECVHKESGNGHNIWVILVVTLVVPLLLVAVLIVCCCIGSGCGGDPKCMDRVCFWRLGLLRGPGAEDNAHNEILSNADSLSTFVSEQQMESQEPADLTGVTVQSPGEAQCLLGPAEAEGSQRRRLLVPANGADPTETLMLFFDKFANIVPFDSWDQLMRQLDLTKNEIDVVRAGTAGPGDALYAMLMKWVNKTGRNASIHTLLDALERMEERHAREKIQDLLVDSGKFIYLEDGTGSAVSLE
Chain of UniProt Q969X6 (Q969X6 whole entry, looked up): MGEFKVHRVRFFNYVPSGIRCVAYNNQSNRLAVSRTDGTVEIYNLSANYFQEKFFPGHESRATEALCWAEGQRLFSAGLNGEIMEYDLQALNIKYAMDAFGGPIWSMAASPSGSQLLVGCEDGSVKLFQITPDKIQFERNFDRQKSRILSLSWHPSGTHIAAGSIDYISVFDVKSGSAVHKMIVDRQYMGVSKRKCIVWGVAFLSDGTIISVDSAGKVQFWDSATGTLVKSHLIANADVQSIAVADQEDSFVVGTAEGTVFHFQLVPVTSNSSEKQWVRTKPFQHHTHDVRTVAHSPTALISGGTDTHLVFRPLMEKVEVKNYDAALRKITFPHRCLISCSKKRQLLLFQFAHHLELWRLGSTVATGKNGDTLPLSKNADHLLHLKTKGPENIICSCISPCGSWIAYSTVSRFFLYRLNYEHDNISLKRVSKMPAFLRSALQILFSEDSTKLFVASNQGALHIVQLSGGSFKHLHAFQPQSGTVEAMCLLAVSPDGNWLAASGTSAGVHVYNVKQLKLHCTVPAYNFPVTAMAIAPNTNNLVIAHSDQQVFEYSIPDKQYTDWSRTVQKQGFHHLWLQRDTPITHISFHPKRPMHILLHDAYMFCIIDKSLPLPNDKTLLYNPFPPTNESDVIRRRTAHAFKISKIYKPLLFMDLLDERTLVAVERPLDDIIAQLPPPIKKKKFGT
Chain of UniProt Q9Y385 (Q9Y385 whole entry, looked up): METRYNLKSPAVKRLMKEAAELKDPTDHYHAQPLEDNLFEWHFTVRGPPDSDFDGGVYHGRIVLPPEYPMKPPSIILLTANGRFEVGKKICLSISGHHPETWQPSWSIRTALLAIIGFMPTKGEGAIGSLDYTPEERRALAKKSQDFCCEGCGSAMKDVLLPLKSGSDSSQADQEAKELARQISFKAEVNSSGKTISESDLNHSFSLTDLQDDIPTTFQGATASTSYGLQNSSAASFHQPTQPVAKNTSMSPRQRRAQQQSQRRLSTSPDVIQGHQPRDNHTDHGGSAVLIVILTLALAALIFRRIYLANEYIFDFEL
Chain of UniProt O94874 (O94874 whole entry, looked up): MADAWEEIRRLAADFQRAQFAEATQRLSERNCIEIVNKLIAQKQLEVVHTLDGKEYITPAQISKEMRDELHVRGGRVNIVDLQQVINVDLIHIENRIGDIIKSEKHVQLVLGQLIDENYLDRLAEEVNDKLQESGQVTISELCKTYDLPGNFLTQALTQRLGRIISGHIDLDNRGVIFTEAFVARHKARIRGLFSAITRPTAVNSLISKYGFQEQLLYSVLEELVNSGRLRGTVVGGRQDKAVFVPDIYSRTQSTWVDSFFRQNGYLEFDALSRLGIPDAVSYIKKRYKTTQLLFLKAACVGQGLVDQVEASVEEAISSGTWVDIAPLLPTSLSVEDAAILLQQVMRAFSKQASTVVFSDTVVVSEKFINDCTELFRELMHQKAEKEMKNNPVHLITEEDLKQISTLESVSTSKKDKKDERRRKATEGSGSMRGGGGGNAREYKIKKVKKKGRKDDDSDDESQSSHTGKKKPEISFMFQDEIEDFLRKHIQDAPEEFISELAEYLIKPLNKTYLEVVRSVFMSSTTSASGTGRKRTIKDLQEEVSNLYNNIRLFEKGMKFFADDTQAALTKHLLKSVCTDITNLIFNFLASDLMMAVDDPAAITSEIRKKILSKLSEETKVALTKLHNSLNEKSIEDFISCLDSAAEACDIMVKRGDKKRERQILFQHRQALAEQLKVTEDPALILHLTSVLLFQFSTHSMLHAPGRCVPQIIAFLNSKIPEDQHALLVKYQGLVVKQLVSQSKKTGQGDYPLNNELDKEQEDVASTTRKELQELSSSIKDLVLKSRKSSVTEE
Chain of UniProt Q9NQH7 (Q9NQH7 whole entry, looked up): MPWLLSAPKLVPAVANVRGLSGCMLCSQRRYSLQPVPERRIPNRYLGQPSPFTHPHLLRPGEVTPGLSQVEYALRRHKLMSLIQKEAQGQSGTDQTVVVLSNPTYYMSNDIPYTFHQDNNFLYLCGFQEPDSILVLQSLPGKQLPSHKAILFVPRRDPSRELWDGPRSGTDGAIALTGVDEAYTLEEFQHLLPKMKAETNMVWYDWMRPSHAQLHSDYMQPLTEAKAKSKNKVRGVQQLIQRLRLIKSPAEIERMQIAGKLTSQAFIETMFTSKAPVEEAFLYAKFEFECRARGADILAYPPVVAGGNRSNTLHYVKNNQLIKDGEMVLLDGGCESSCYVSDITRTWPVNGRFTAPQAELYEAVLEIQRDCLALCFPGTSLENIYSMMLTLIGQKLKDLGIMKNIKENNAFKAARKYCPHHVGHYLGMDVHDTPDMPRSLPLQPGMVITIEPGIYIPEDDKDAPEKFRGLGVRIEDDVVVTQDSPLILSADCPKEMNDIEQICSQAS

log2 fold change, inactive:
VTA1 (UniProt Q9NP79) -0.011
UBE4B isoform 4 (UniProt O95155) -0.011
USO1 isoform 2 (UniProt O60763) -0.024
VPS16 (UniProt Q9H269) -0.071
WAPL isoform 3 (UniProt Q7Z5K2) 0.01
VTI1A (UniProt Q96AJ9) -0.001
VPS8 (UniProt Q8N3P4) -0.018
UFL1 (UniProt O94874) -0.009
UTP4 (UniProt Q969X6) 0.035
UTP14A (UniProt Q9BVJ6) -0.009
UGGT1 (UniProt Q9NYU2) 0.016
VPS18 (UniProt Q9P253) -0.069
UBA6 -0.137
TMEM161A (UniProt Q9NX61) 0.023
TNFRSF10A (UniProt O00220) -0.055
TRMT61A (UniProt Q96FX7) 0.046
TRAPPC8 (UniProt Q9Y2L5) -0.04
UBE2S (UniProt Q16763) -0.017
UBE2E3 (UniProt Q969T4) 0.023
UCHL5 (UniProt Q9Y5K5) -0.071
VTI1B (UniProt Q9UEU0) 0.015
TNPO1 (UniProt Q92973) -0.128
UQCR10 (UniProt Q9UDW1) 0.02
TMEM87B (UniProt Q96K49) -0.072
USP34 (UniProt Q70CQ2) 0.034
USP14 (UniProt P54578) -0.026
VPS51 (UniProt Q9UID3) -0.037
UBE2J1 (UniProt Q9Y385) -0.09
UBE3D (UniProt Q7Z6J8) -0.001
TRAM1 (UniProt Q15629) 0.074
TOP2A isoform 4 (UniProt P11388) 0.033
XPNPEP3 (UniProt Q9NQH7) 0.027
TRAPPC2L (UniProt Q9UL33) -0.068
XPO5 (UniProt Q9HAV4) -0.118
WDHD1 (UniProt O75717) -0.12
VDAC1 (UniProt P21796) 0.025
